In the supplement of paper PMC10849652:
Targets with a hit are over-represented here; the source holds about 8,800 in all. About 0.5% of all pairs of compound and target were hits.

Columns and labels:
Assay in all cases: log2 fold change, soluble protein after heating vs DMSO (PISA); higher = thermal stabilisation; K562 lysate, 10 uM; active = over 0.2 and 3.5 SD of the protein, either way, in both replicates (recomputed)
alvocidib = compound: CN1CC[C@H](c2c(O)cc(O)c3c(=O)cc(-c4ccccc4Cl)oc23)[C@H](O)C1 [alvocidib]
Outline: (§1)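 A 30 min treatment with 10 μM compound was applied to crude K562 extract at 1 mg/mL protein in PBS pH 7.4 with 1 mM MgCl2. Heating for 3 min spanned 48°C-58°C, after which aliquots were pooled, adjusted to 0.5% NP-40 at 4°C and spun at 21,000xg for 90 min. TMTpro 16plex LC-MS/MS of the supernatant, with channel sums equalised, gave values recorded as log-two fold change in thermal stability against solvent controls, from duplicates.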

Tubastatin A = compound: CN1CCc2c(c3ccccc3n2Cc2ccc(C(=O)NO)cc2)C1 [Tubastatin A]
Outline: as §1

[1] = compound: CNC(=O)C1=CC=CC=C1NC2=NC(=NC=C2Cl)NC3=C(C=C(C=C3)N4CCOCC4)OC
Outline: as §1

defactinib = compound: CNC(=O)c1ccc(Nc2ncc(C(F)(F)F)c(NCc3nccnc3N(C)S(C)(=O)=O)n2)cc1 [defactinib]
Outline: as §1

[2] = compound: CNc1nc(-c2ccc3c(N)n[nH]c3c2)cc(N2C[C@@H](C(=O)NC3CCCCC3)CC[C@H]2C)n1
Outline: as §1

encorafenib = compound: COC(=O)N[C@@H](C)CNc1nccc(-c2cn(C(C)C)nc2-c2cc(Cl)cc(NS(C)(=O)=O)c2F)n1 [encorafenib]
Outline: as §1

[3] = compound: COC(=O)[C@H](CCSC)NC(=O)C1=C(C=C(C=C1)NC[C@H](CS)N)C2=CC=CC=C2
Outline: as §1

alisertib = compound: COc1cc(Nc2ncc3c(n2)-c2ccc(Cl)cc2C(c2c(F)cccc2OC)=NC3)ccc1C(=O)O [alisertib]
Outline: as §1

[4] = compound: COc1cc2nc(-c3cc(F)ccc3O)nc(N[C@@H]3CNC[C@H]3C(C)(C)O)c2cc1OC
Outline: as §1

gefitinib = compound: COc1cc2ncnc(Nc3ccc(F)c(Cl)c3)c2cc1OCCCN1CCOCC1 [gefitinib]
Outline: as §1

Measured: log2 fold change

CAMKK2 (UniProt Q96RR4)
inactive: alvocidib -0.018 | Tubastatin A -0.123 | defactinib 0.059 | [2] -0.113 | encorafenib -0.013 | [3] 0.018 | alisertib -0.01 | [4] 0.019 | gefitinib 0.021
active: [1] 0.277

CAMK1 (UniProt Q14012)
inactive: alvocidib -0.074 | Tubastatin A 0 | [1] 0.067 | defactinib 0.04 | [2] -0.036 | encorafenib -0.054 | [3] -0.032 | alisertib 0.016 | [4] 0.029 | gefitinib -0.01

BCL2L12 (UniProt Q9HB09)
inactive: alvocidib 0.012 | Tubastatin A 0.016 | [1] -0.087 | defactinib 0.113 | [2] -0.059 | encorafenib -0.207 | [3] 0.023 | alisertib 0.008 | [4] 0.1 | gefitinib -0.062

CDK13 (UniProt Q14004)
active: alvocidib 0.287
inactive: Tubastatin A -0.1 | [1] -0.044 | defactinib 0.139 | [2] -0.184 | encorafenib -0.005 | [3] -0.033 | alisertib 0.043 | [4] 0.078 | gefitinib 0.007

CBX5 (UniProt P45973)
Sequence of UniProt P45973 (P45973 whole entry, looked up): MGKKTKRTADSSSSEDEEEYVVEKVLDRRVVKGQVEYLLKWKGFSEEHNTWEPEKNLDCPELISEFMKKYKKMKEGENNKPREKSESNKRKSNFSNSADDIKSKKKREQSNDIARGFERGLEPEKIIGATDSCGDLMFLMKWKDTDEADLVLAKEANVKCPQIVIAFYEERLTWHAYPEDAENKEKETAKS
inactive: alvocidib -0.07 | Tubastatin A 0.037 | [1] 0.073 | defactinib -0.011 | [2] 0.021 | encorafenib -0.035 | [3] -0.007 | alisertib -0.054 | [4] 0.021 | gefitinib 0.009

CDK2 (UniProt P24941)
active: alvocidib 0.304
inactive: Tubastatin A 0.021 | [1] 0.08 | defactinib 0.196 | [2] 0.048 | encorafenib 0.016 | [3] -0.012 | alisertib -0.01 | [4] 0.072 | gefitinib -0.012

CHCHD1 (UniProt Q96BP2)
inactive: alvocidib 0.494 | Tubastatin A 0.046 | [1] 0.028 | defactinib -0.033 | [2] 0.087 | encorafenib -0.018 | [3] -0.042 | alisertib 0.003 | [4] 0.023 | gefitinib 0.228

CCDC32 isoform 2 (UniProt Q9BV29)
Sequence of UniProt Q9BV29 (Q9BV29 whole entry, looked up): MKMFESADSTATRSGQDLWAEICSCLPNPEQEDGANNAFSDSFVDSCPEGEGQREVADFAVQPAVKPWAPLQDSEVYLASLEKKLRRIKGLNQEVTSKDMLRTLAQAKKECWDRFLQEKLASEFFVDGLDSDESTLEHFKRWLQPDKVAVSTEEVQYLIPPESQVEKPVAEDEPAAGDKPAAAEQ
inactive: alvocidib -0.102 | Tubastatin A -0.033 | [1] -0.061 | defactinib 0.095 | [2] 0.04 | encorafenib 0.055 | [3] -0.065 | alisertib -0.098 | [4] -0.045 | gefitinib -0.026

ATG13 isoform 2 (UniProt O75143)
Sequence of UniProt O75143 (O75143 whole entry, looked up): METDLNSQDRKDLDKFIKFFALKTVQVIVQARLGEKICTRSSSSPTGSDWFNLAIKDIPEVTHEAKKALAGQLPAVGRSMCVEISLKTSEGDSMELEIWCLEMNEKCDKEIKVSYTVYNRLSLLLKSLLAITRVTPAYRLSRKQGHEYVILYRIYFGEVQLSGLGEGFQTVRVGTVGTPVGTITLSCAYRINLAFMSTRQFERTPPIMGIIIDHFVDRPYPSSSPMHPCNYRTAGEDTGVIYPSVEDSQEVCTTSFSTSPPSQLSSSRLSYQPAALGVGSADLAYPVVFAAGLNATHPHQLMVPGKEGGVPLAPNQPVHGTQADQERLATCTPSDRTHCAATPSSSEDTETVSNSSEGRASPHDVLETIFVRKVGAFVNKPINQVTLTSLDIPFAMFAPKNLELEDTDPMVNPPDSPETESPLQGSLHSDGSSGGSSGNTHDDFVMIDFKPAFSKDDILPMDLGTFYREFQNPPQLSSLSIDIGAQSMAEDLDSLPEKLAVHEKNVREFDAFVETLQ
inactive: alvocidib -0.106 | Tubastatin A -0.035 | [1] 0.013 | defactinib 0.03 | [2] 0.026 | encorafenib 0.054 | [3] -0.045 | alisertib 0.038 | [4] 0.017 | gefitinib -0.013

CEP120 (UniProt Q8N960)
inactive: alvocidib -0.046 | Tubastatin A 0.098 | [1] -0.096 | defactinib -0.025 | [2] 0.273 | encorafenib 0.065 | [3] -0.117 | alisertib 0.141 | [4] 0.038 | gefitinib 0.119

BORCS5 (UniProt Q969J3)
inactive: alvocidib -0.012 | Tubastatin A 0.043 | [1] -0.001 | defactinib 0.067 | [2] 0.032 | encorafenib 0.074 | [3] -0.09 | alisertib -0.014 | [4] 0.01 | gefitinib -0.079

ATP5PF isoform 2 (UniProt P18859)
inactive: alvocidib 0.203 | Tubastatin A 0.146 | [1] 0.042 | defactinib 0.071 | [2] -0.022 | encorafenib 0.014 | [3] -0.061 | alisertib -0.005 | [4] 0.01 | gefitinib -0.173

CBX1 (UniProt P83916)
inactive: alvocidib 0.078 | Tubastatin A 0.011 | [1] 0.011 | defactinib -0.001 | [2] 0.025 | encorafenib 0.01 | [3] -0.055 | alisertib 0.012 | [4] -0.025 | gefitinib 0.059

BTAF1 (UniProt O14981)
inactive: alvocidib -0.001 | Tubastatin A -0.106 | [1] 0.021 | defactinib -0.013 | [2] 0 | encorafenib 0.021 | [3] 0.008 | alisertib 0.018 | [4] -0.008 | gefitinib 0.009

ATM (UniProt Q13315)
inactive: alvocidib -0.048 | Tubastatin A 0.013 | [1] 0.013 | defactinib 0.105 | [2] -0.005 | encorafenib -0.031 | [3] 0.087 | alisertib -0.01 | [4] 0.078 | gefitinib 0.022

CCDC186 (UniProt Q7Z3E2)
Sequence of UniProt Q7Z3E2 (Q7Z3E2 whole entry, looked up): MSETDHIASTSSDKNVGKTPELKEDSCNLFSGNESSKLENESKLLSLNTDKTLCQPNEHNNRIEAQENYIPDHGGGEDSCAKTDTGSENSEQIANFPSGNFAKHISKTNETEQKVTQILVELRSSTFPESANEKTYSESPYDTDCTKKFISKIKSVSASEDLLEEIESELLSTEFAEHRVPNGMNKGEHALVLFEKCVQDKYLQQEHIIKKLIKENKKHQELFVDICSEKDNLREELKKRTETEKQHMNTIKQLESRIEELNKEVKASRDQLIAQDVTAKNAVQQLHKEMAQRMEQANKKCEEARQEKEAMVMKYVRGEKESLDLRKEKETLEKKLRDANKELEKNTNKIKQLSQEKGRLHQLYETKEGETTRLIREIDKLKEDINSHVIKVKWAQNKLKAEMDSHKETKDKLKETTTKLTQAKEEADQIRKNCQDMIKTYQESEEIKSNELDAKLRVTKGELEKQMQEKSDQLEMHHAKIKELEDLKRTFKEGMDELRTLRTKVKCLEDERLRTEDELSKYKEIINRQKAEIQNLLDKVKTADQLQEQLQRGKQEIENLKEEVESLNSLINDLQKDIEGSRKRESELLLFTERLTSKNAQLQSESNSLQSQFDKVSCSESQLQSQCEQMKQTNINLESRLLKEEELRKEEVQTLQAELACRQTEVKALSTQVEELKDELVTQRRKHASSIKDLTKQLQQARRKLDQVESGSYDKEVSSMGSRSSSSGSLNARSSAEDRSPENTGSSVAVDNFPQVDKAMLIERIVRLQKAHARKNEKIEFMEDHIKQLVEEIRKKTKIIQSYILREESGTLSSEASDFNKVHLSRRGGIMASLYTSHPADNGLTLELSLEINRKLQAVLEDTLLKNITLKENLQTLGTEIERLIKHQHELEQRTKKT
inactive: alvocidib 0.056 | Tubastatin A 0.004 | [1] 0.062 | defactinib -0.012 | [2] -0.029 | encorafenib 0.067 | [3] -0.004 | alisertib 0.015 | [4] 0.004 | gefitinib 0.055

C18orf25 (UniProt Q96B23)
inactive: alvocidib -0.014 | Tubastatin A 0.123 | [1] 0.034 | defactinib 0.084 | [2] 0.041 | encorafenib -0.005 | [3] -0.067 | alisertib 0.019 | [4] -0.027 | gefitinib 0.029

CCNB1 (UniProt P14635)
Sequence of UniProt P14635 (P14635 whole entry, looked up): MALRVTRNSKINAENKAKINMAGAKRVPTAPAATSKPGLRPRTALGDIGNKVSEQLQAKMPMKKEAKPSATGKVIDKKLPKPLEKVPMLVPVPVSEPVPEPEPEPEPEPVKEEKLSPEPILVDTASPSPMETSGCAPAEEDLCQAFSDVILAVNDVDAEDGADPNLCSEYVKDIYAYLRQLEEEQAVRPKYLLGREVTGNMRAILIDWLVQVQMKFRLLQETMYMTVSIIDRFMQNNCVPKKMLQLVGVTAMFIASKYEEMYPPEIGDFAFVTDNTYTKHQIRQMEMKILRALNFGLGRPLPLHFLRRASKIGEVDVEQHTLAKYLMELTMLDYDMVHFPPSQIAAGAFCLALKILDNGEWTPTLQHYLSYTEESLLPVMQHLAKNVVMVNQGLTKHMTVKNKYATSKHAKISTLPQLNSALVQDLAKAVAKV
inactive: alvocidib -0.015 | Tubastatin A 0.021 | [1] -0.003 | defactinib -0.117 | [2] 0.028 | encorafenib 0.029 | [3] -0.023 | alisertib 0 | gefitinib -0.024
active: [4] 0.407

BRAT1 (UniProt Q6PJG6)
Sequence of UniProt Q6PJG6 (Q6PJG6 whole entry, looked up): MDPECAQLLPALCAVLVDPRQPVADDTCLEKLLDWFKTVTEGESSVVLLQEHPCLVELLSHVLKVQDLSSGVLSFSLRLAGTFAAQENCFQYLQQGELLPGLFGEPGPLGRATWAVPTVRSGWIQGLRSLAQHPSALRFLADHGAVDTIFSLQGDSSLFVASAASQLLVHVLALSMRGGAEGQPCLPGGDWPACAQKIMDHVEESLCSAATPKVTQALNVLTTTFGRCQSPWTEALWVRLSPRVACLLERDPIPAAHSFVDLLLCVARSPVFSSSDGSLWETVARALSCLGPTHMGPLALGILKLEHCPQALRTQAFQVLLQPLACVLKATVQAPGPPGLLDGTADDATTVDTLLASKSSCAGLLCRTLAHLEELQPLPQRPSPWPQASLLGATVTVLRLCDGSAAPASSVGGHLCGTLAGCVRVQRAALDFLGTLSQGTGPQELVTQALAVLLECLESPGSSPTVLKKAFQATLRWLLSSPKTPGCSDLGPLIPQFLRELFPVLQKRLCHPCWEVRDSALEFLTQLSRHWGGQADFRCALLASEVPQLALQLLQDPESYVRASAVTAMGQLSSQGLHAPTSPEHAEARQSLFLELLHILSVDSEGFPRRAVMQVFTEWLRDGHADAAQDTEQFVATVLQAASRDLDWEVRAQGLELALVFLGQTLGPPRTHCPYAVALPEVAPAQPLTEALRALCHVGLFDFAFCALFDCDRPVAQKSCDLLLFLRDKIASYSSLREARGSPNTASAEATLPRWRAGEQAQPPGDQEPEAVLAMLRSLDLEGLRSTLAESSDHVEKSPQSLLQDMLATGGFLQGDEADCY
inactive: alvocidib -0.018 | Tubastatin A -0.143 | [1] 0.031 | defactinib -0.046 | [2] -0.041 | encorafenib 0.01 | [3] 0.024 | alisertib -0.008 | [4] 0.018 | gefitinib -0.007

CHCHD4 isoform 2 (UniProt Q8N4Q1)
Sequence of UniProt Q8N4Q1 (Q8N4Q1 whole entry, looked up): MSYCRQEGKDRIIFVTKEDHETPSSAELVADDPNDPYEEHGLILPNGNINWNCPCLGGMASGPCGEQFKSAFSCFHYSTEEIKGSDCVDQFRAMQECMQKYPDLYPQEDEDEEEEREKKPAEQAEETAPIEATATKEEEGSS
inactive: alvocidib -0.145 | Tubastatin A 0.026 | [1] 0.027 | defactinib -0.044 | [2] 0.045 | encorafenib 0.062 | [3] -0.039 | alisertib 0.024 | [4] 0.016 | gefitinib -0.015

CAD (UniProt P27708)
inactive: alvocidib 0 | Tubastatin A -0.063 | [1] 0.01 | defactinib -0.022 | [2] -0.008 | encorafenib 0.001 | [3] 0.067 | alisertib -0.007 | [4] -0.015 | gefitinib -0.032

CARD11 (UniProt Q9BXL7)
inactive: alvocidib 0.073 | Tubastatin A -0.023 | [1] 0.022 | defactinib -0.005 | [2] -0.029 | encorafenib -0.021 | [3] 0.072 | alisertib -0.028 | [4] 0.025 | gefitinib 0.014

CAMKK1 isoform 2 (UniProt Q8N5S9)
active: [1] 0.305
inactive: alvocidib 0.088 | Tubastatin A -0.167 | defactinib 0.051 | [2] -0.118 | encorafenib 0.014 | [3] 0.126 | alisertib -0.033 | [4] -0.048 | gefitinib 0.03

BSDC1 (UniProt Q9NW68)
Sequence of UniProt Q9NW68 (Q9NW68 whole entry, looked up): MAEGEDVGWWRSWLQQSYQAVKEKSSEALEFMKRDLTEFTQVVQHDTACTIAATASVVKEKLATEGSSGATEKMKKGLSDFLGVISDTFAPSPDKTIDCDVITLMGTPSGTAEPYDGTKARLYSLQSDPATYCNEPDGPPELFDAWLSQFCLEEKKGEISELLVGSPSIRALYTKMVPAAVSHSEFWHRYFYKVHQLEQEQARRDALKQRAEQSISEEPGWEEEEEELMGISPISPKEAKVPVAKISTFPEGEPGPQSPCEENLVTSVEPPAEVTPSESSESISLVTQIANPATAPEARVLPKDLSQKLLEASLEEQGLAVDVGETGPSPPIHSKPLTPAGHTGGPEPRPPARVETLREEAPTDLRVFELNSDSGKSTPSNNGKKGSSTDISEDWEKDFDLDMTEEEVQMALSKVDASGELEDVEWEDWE
inactive: alvocidib -0.033 | Tubastatin A 0.052 | [1] 0.018 | defactinib 0.031 | [2] -0.025 | encorafenib 0.112 | [3] -0.149 | alisertib 0.026 | [4] -0.031 | gefitinib -0.017

CALB2 (UniProt P22676)
Sequence of UniProt P22676 (P22676 whole entry, looked up): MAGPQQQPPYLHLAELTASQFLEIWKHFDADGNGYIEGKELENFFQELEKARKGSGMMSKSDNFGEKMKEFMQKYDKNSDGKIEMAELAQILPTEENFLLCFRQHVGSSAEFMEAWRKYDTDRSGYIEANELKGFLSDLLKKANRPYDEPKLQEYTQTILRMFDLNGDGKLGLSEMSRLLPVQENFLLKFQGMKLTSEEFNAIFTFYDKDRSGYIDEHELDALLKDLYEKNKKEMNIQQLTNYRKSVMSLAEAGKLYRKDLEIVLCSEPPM
inactive: alvocidib -0.028 | Tubastatin A -0.022 | [1] -0.028 | defactinib -0.062 | [2] 0.034 | encorafenib -0.014 | [3] -0.003 | alisertib -0.008 | [4] -0.01 | gefitinib 0.112

ATP6V1B1 (UniProt P15313)
inactive: alvocidib -0.118 | Tubastatin A 0.095 | [1] 0.018 | defactinib -0.005 | [2] 0.031 | encorafenib -0.032 | [3] 0.017 | alisertib 0.023 | [4] 0.009 | gefitinib -0.033

CAMLG (UniProt P49069)
Sequence of UniProt P49069 (P49069 whole entry, looked up): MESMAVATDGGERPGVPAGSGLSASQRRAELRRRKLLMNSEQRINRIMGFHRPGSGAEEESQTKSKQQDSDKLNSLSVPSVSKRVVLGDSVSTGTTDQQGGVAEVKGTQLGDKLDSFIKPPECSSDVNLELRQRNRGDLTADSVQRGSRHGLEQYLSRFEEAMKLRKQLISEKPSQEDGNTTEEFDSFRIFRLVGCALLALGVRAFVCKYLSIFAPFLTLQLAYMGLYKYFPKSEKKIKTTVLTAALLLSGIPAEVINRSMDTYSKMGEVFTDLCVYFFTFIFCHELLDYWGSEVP
inactive: alvocidib 0.051 | Tubastatin A -0.037 | [1] 0.044 | defactinib 0.067 | [2] -0.012 | encorafenib 0.09 | [3] -0.13 | alisertib 0.136 | [4] 0.006 | gefitinib 0.028

CDS2 (UniProt O95674)
Sequence of UniProt O95674 (O95674 whole entry, looked up): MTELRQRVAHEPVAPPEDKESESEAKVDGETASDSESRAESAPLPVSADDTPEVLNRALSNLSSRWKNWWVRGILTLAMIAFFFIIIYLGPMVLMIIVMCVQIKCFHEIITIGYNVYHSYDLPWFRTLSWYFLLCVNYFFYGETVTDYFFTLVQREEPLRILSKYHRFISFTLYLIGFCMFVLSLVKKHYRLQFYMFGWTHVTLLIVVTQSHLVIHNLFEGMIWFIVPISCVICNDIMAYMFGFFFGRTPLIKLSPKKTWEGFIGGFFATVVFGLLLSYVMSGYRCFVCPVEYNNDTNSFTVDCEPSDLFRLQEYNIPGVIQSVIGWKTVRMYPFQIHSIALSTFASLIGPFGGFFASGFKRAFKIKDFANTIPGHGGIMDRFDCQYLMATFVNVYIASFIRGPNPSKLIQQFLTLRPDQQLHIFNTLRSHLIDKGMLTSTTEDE
inactive: alvocidib -0.037 | Tubastatin A 0.116 | [1] -0.036 | defactinib 0.04 | [2] -0.021 | encorafenib 0.027 | [3] 0.007 | alisertib 0.012 | [4] 0.033 | gefitinib 0

CASP3 (UniProt P42574)
Sequence of UniProt P42574 (P42574 whole entry, looked up): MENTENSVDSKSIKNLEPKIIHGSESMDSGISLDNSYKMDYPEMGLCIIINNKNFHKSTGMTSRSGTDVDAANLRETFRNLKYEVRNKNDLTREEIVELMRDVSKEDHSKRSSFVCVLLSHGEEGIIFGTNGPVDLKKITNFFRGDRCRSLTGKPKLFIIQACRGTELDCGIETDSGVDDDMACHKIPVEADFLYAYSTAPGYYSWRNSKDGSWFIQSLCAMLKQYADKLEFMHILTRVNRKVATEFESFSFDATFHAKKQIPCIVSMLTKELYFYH
inactive: alvocidib 0.045 | Tubastatin A 0.056 | [1] 0.066 | defactinib 0.008 | [2] 0.064 | encorafenib 0.011 | [3] -0.061 | alisertib -0.037 | [4] 0.001 | gefitinib -0.001

BMS1 (UniProt Q14692)
inactive: alvocidib -0.016 | Tubastatin A -0.024 | [1] 0.042 | defactinib 0.053 | [2] 0.007 | encorafenib 0.075 | [3] 0.01 | alisertib 0.035 | [4] -0.01 | gefitinib -0.042
